Screening results (PubChem)
Six1-Eya2 blk = Six1/Eya2 interaction inhibition; activity change, % (no concentration beside the values); AlphaScreen GST-Six1/His-Eya2 binding, biochemical; active compounds read low; Q15475+O00167; actives 0.56% (n = 360,000)
Target sequence (O00167 whole entry, looked up): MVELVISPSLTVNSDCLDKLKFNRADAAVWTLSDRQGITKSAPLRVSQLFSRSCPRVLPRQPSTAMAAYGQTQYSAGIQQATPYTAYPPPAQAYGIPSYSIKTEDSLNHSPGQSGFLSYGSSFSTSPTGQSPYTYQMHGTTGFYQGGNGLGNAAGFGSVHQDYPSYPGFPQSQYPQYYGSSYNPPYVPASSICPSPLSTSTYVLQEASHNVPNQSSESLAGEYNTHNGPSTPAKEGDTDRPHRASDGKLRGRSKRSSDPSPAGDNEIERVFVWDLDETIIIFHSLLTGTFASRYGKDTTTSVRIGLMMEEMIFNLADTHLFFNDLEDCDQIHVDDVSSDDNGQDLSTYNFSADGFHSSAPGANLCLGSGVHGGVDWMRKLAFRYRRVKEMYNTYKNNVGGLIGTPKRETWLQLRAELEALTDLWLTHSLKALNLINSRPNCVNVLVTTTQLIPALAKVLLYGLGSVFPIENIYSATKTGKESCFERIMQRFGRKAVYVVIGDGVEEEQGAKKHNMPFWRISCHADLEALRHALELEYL
Target sequence (Q15475 whole entry, looked up): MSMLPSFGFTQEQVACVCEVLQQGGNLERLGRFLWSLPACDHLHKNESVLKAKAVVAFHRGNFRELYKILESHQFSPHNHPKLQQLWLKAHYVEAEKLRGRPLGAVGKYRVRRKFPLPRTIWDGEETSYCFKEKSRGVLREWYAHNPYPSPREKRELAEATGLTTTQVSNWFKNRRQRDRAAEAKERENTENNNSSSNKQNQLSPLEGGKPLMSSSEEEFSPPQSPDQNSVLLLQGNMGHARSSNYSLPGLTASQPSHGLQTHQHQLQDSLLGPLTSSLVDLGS
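AlphaScreen luminescence read after one hour at 37 °C in darkness. Pin-transferred compounds met GST-Six1 and His-Eya2 protein (5X stock 250 nM/500 nM) plus glutathione donor and Ni-chelate acceptor beads (5X, 50 ug/mL).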
PI4K2A block = blocks human PI4K2A kinase activity | AID 1346378 | actives 0.13% (n = 420,000) | purified PI4K2A, ADP-Glo luminescence, 1 h; active compounds read low | Q9BTU6 | activity change, negative = inhibition, % at 76.9 µM; in the data active = activity change below about -50%; inconclusive = mostly about -30% to -49%
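PI4K2A activity was measured by ADP-Glo luminescence: enzyme (4 ug/mL stock) and phosphatidylinositol (1.2 mM stock) in Tris pH 7.5/MgCl2/EGTA/Triton X-100 buffer were reacted with ATP (300 microM stock) for one hour at ambient temperature.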
pAkt inh = Akt phosphorylation inhibition; actives 0.32% (n = 360,000); Neuro2A IGF-stimulated pAkt S473 HTRF, 20 min; active compounds read low; activity change, % for hits at 50 µM; AID 651550; in the data active = activity change below about -80%; inconclusive = mostly about -51% to -80%
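Single-point screen (50 µM final compound) in Neuro2A cells stimulated 20 min with 6 nM IGF at 37 deg C. After lysis, Ser473-phosphorylated Akt read by HTRF (ex 330 nm, em 615/665 nm) as the 665/615 ratio.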
PI5P4Ka inh = blocks human PI5P4K alpha kinase activity; actives 1.2% (n = 330,000); PI5P4Kalpha enzyme, ADP-Glo luminescence, 60 min; active compounds read low; AID 652105; max response, %; P48426; active = max response of -50% or lower; inconclusive = between -30% and -50%; inactive = -30% or higher; note: value at the top dose of about 77 µM
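Human PI5P4Kalpha with substrate in 0.038 M HEPES pH 7.4, 0.28 mM EGTA, 0.1% CHAPS, 5% DMSO; reaction started with 5 microM ATP (final), 60 min at room temperature. ADP formed read by ADP-Glo luminescence.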
CtBP-E1A blk = inhibitors of CtBP/E1A interaction; AlphaScreen GST-E1A/His-CtBP binding, 1536-well; active compounds read low; activity change, % (test concentration not listed); actives 0.49% (n = 340,000)
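AlphaScreen with 125 nM GST-E1A and 125 nM His-CtBP (5X stocks) in Tris pH 8.0, 300 mM NaCl, BSA, Tween 20, TCEP. Compounds preincubated 2 h at 37 deg C, then glutathione donor/nickel acceptor beads added for 1 h at 37 deg C in dark.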
Numbers stand for hits; ! = not confirmed by another sample. Hits are enriched below; roughly 1.8% of the tested compounds scored in any of these assays. Cut-off read from the data, not from the text of the source, unless noted: active = activity change below about -65%; inconclusive = mostly about -30% to -63%; inactive = weaker than that.

Cc1ccc(C(=O)/C=C/C(=O)c2ccc(C)cc2)cc1 was read as Six1-Eya2 blk inactive, PI4K2A block inactive, pAkt inh inactive, PI5P4Ka inh -53 and CtBP-E1A blk inactive.
For Cn1c(=O)c2c(ncn2CC(=O)OCC(=O)c2ccc(Br)cc2)n(C)c1=O the results were Six1-Eya2 blk inactive, PI4K2A block inactive, pAkt inh inactive, PI5P4Ka inh -57.2 and CtBP-E1A blk inactive.
COc1cc(/C=N/n2c(-c3n[nH]c4c3CCC4)n[nH]c2=S)ccc1O was read as Six1-Eya2 blk inactive, PI4K2A block inactive, pAkt inh inactive, PI5P4Ka inh inconclusive and CtBP-E1A blk inactive.
For Cc1ccccc1C(=O)Nc1ccccc1C(=O)OCc1cc(=O)n2nc(C3CC3)sc2n1 the results were PI4K2A block inactive.
`Cc1ccccc1OCc1nnc(SCC(=O)O)n1-c1cccc(Cl)c1` gave Six1-Eya2 blk inactive, PI4K2A block inactive, pAkt inh inactive, PI5P4Ka inh -52.8 and CtBP-E1A blk inactive.
O=c1[nH]c(-c2ccccn2)nc(C(F)(F)F)c1Br was read as Six1-Eya2 blk -75.6, PI4K2A block inactive, pAkt inh inactive, PI5P4Ka inh inactive and CtBP-E1A blk -83.4.
For CN(C)c1ccc(/C=C/c2ccc3c4ccccc4ccc3[n+]2-c2ccccc2)cc1 the results were Six1-Eya2 blk inconclusive, PI4K2A block -54, pAkt inh inactive, PI5P4Ka inh -87 and CtBP-E1A blk inactive.
Cc1ccc2[nH]c(O)c(N=Nc3ccccc3[N+](=O)[O-])c2c1 was read as Six1-Eya2 blk inactive, PI4K2A block inactive, pAkt inh inactive, PI5P4Ka inh inactive and CtBP-E1A blk inactive.
`CN(C)C(=O)C12CCC(C)(c3nc4ccccc4nc31)C2(C)C` (configuration not stated) gave Six1-Eya2 blk inactive, PI4K2A block inactive, pAkt inh inactive and CtBP-E1A blk inactive.
Screening CCn1cc2nc(SCc3cc(C)ccc3C)n(Cc3ccc(C)cc3)c(=O)c2n1 returned PI4K2A block inactive.
CCOC(=O)CSc1nnc2c3ccccc3n(CC)c2n1 was read as Six1-Eya2 blk inactive, PI4K2A block inactive, pAkt inh inactive, PI5P4Ka inh inactive and CtBP-E1A blk inactive.
For O=C(COC(=O)c1cnc(Cl)c(Cl)c1)Nc1ccc(S(=O)(=O)N2CCCC2)cc1 the results were Six1-Eya2 blk -77, PI4K2A block inactive, pAkt inh inactive, PI5P4Ka inh inactive and CtBP-E1A blk inconclusive.
Screening COc1cc(C2CC(=O)C3=C(C2)Nc2ncnn2C3c2cccs2)cc(OC)c1OC (configuration not stated) returned Six1-Eya2 blk inactive, PI4K2A block inactive, pAkt inh inactive, PI5P4Ka inh inactive and CtBP-E1A blk inactive.
For O=C(NC1CCCCC1)C(c1cccc2ccccc12)n1c(=O)c(-c2ccco2)nc2ccccc21 (configuration not stated) the results were Six1-Eya2 blk inactive, PI4K2A block inactive, pAkt inh inactive, PI5P4Ka inh -82 and CtBP-E1A blk inactive.
`CCOC(=O)c1ccc(NC(=O)c2ccc3c(c2)C(=O)N(CC2CCCO2)C3=O)cc1` (configuration not stated) gave Six1-Eya2 blk inactive, PI4K2A block inactive, pAkt inh inactive, PI5P4Ka inh inactive and CtBP-E1A blk inactive.
`O=C(c1cccs1)N1CCC(c2nc3c(nnn3Cc3cccc(Cl)c3)c(=O)[nH]2)CC1` gave Six1-Eya2 blk -68, PI4K2A block inactive, pAkt inh inactive, PI5P4Ka inh inactive and CtBP-E1A blk inactive.
CC1CCCN(S(=O)(=O)c2ccc3[nH]c4c(c3c2)CCCC4)C1 (configuration not stated) was read as Six1-Eya2 blk inactive, PI4K2A block inactive, pAkt inh inactive, PI5P4Ka inh inactive and CtBP-E1A blk inactive.
`COc1ccc(C=C2C(=O)c3ccccc3C2=O)cc1O` gave Six1-Eya2 blk inactive, PI4K2A block inconclusive, pAkt inh inactive, PI5P4Ka inh -60 and CtBP-E1A blk inactive.
For CCCCC(=O)NC(c1ccc(Cl)cc1)c1ccc2cccnc2c1O (configuration not stated) the results were Six1-Eya2 blk inconclusive, PI4K2A block inactive, pAkt inh inactive, PI5P4Ka inh inactive and CtBP-E1A blk inconclusive.
Screening Clc1ccc(OCc2nc(-c3ccccn3)no2)c(Br)c1 returned Six1-Eya2 blk inactive, PI4K2A block inactive, pAkt inh inactive, PI5P4Ka inh inactive and CtBP-E1A blk inactive.
`COc1ccc(NC(=O)CC(=O)Nc2ccc(OC)cc2OC)c(OC)c1` gave Six1-Eya2 blk inactive, PI4K2A block inactive, pAkt inh inactive and CtBP-E1A blk inactive.
Cc1ccc(-c2nc3ccccc3s2)cc1NC(=S)NC(=O)/C=C/c1ccco1 was read as Six1-Eya2 blk inconclusive, PI4K2A block inactive, pAkt inh inactive, PI5P4Ka inh inactive and CtBP-E1A blk inactive.
For Cc1nc2ccccc2c2c(N)c3ccccc3n12 the results were Six1-Eya2 blk inactive, PI4K2A block inactive, pAkt inh inactive, PI5P4Ka inh inactive and CtBP-E1A blk inactive.
`CN(C)c1ccc(Cc2cc3c(O)ccc(O)c3cc(Cc3ccc(N(C)C)cc3)c2=O)cc1` gave Six1-Eya2 blk inconclusive, PI4K2A block -56.4, pAkt inh inactive, PI5P4Ka inh -84.4 and CtBP-E1A blk inactive.
For O=C(Nc1ccccc1C(F)(F)F)NC1CCCCC1 the results were Six1-Eya2 blk inactive, PI4K2A block inactive, pAkt inh inactive and CtBP-E1A blk inactive.
O=c1nc(/C=C/c2cccn2-c2ccc([N+](=O)[O-])cc2)cc(C(F)(F)F)[nH]1 was read as Six1-Eya2 blk inactive, PI4K2A block inactive, pAkt inh inactive, PI5P4Ka inh -69 and CtBP-E1A blk inactive.
`Cc1ccc(C)c(N2C(=N)S/C(=C\c3ccc(-c4ccccc4C(=O)O)o3)C2=O)c1` gave Six1-Eya2 blk -72, PI4K2A block inactive, pAkt inh inactive, PI5P4Ka inh -52 and CtBP-E1A blk inconclusive.
Screening COc1cccc(C(=O)Oc2c(CN3CCOCC3)cc(Cl)c3cccnc23)c1 returned Six1-Eya2 blk -88, PI4K2A block inactive, pAkt inh inactive, PI5P4Ka inh inactive and CtBP-E1A blk -91.
COc1ccccc1/C=C/C=N/n1c(-c2cc(-c3ccccc3)n[nH]2)n[nH]c1=S was read as Six1-Eya2 blk inactive, PI4K2A block inactive, pAkt inh inactive, PI5P4Ka inh -52 and CtBP-E1A blk inactive.
CCCCC(=O)NC(c1ccccc1OC)c1ccc2cccnc2c1O (configuration not stated) was read as Six1-Eya2 blk -76, PI4K2A block inactive, pAkt inh inactive, PI5P4Ka inh inactive and CtBP-E1A blk -92.
CCN(C(=O)CSc1nc2cc(C(=O)O)ccc2c(=O)n1Cc1ccccc1)c1ccccc1 was read as Six1-Eya2 blk inactive, PI4K2A block inactive, pAkt inh inactive, PI5P4Ka inh -53 and CtBP-E1A blk inactive.
Cc1ccc(N2C(=O)c3ccc(C(=O)O)cc3C2=O)cc1C was read as Six1-Eya2 blk inactive, PI4K2A block inactive, pAkt inh inactive and CtBP-E1A blk inactive.
Screening CC(NC(=O)c1ccc(Cl)s1)C1CCCO1 (configuration not stated) returned Six1-Eya2 blk inactive, PI4K2A block inactive, pAkt inh inactive and CtBP-E1A blk inactive.
